{
  "source": "PubChem BioAssay (EPA / NIEHS)",
  "note": "Results filed as inconclusive are left out. The source made the active and inactive calls. Rule for the calls: active = hit-call score of the fitted dose curve at least 0.9, where 1 is the maximum; inconclusive = response in the unintended direction; inactive = score below 0.9.",
  "data": [
    {"biological_target": "human Colony Stimulating Factor 1 Receptor (CSF1R), CSF1R (gene 1436) (UniProt P07333)", "sequence (P07333 whole entry, looked up)": "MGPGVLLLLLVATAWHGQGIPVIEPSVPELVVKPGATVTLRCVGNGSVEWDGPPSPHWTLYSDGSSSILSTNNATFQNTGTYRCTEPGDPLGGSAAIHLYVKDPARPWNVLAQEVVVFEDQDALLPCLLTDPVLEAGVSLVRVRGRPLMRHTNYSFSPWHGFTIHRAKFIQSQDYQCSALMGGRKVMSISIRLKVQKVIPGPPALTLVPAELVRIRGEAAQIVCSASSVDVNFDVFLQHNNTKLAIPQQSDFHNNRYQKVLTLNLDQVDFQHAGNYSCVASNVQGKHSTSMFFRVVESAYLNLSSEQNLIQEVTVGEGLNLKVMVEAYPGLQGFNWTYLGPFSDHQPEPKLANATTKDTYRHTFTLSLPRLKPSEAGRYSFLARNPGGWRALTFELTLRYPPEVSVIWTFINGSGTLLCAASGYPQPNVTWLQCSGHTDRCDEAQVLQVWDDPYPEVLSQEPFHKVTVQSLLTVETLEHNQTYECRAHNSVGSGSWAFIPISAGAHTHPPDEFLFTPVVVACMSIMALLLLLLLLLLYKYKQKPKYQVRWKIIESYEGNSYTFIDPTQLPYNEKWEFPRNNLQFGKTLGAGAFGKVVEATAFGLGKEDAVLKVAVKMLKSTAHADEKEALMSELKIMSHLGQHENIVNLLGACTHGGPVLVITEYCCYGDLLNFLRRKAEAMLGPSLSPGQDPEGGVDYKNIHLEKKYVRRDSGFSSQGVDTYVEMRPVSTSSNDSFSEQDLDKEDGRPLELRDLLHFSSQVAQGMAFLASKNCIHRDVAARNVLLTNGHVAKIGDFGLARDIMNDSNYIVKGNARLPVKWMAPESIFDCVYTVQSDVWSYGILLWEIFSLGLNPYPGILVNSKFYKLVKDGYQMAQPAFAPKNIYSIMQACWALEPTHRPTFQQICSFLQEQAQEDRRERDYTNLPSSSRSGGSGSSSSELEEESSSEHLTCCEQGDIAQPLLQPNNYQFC", "experiment": "NVS_ENZ_hCSF1R: NovaScreen (NVS) Enzymatic Assay for human Colony Stimulating Factor 1 Receptor (CSF1R) (AID 2283150)", "method_in_brief": "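Compounds screened in duplicate at 25 uM, then concentration-response (top 50 uM) for those passing threshold such as 30% inhibition; recombinant CSF1R activity measured 1 h post-dosing via fluorescent substrate/product mobility-shift separation, loss of signal versus DMSO.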", "values": [
      {"smiles": "CCOc1ccc2c(c1)C(C)=CC(C)(C)N2", "AC50": "25 µM (active)"},
      {"smiles": "CCc1c(C(=O)NN2CCCCC2)nn(-c2ccc(Cl)cc2Cl)c1-c1ccc(Br)cc1", "outcome": "inactive"},
      {"smiles": "FC(F)(F)C(F)(F)C(F)(F)C(F)(F)C(F)(F)C(F)(F)CCI", "outcome": "inactive"}
    ]},
    {"biological_target": "human Dual Specificity Protein Phosphatase 3 (DUSP3), DUSP3 (gene 1845) (UniProt P51452)", "sequence (P51452 whole entry, looked up)": "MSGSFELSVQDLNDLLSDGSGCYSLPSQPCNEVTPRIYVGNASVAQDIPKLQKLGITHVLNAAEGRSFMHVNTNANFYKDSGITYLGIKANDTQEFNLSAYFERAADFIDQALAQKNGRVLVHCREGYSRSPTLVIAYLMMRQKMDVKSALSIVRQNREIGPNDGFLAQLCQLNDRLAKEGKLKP", "experiment": "NVS_ENZ_hDUSP3: NovaScreen (NVS) Enzymatic Assay for human Dual Specificity Protein Phosphatase 3 (DUSP3) (AID 2283152)", "method_in_brief": "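Cell-free fluorescence-intensity enzyme activity assay with recombinant protein and substrate; loss of signal fitted relative to DMSO baseline. Primary screen in duplicate at 25 uM, actives then run in concentration series; measured 0 h after dosing.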", "values": [
      {"smiles": "CCCCCCCCCCCCCCCCCC(=O)O", "AC50": "19.6 µM (active)"},
      {"smiles": "CCCCC(CC)COC(=O)CC(C(=O)OCC(CC)CCCC)S(=O)(=O)O", "note": "(stereo not drawn)", "AC50": "14.7 µM (active)"},
      {"smiles": "COc1cc(-c2nc(NC(=O)c3cc4cc(C)cc(C)c4n3CC(=O)O)sc2CCC2CCCCC2)c(OC)cc1Cl", "AC50": "1.23 µM (active)"},
      {"smiles": "Oc1ccc2c(c1)OC[C@@H](N1CCC(O)(c3ccc(F)cc3)CC1)[C@H]2O", "outcome": "inactive"}
    ]},
    {"biological_target": "human Elastase, ELANE (gene 1991) (UniProt P08246)", "sequence (P08246 whole entry, looked up)": "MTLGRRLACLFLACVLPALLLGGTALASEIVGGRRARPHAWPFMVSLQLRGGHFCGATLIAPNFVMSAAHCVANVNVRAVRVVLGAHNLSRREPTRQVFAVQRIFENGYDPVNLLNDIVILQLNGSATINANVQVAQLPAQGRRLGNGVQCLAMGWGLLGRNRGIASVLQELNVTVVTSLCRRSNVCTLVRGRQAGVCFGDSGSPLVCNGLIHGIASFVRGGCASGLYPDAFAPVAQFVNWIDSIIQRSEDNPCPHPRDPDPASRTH", "experiment": "NVS_ENZ_hElastase: NovaScreen (NVS) Enzymatic Assay for human Elastase (AID 2283153)", "method_in_brief": "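Concentration-response to 50 uM max, run singly for chemicals passing a threshold (e.g., 30% inhibition) in a duplicate 25 uM single-point screen. Neutrophil-derived human elastase, absorbance read-out of enzyme activity at 1.5 h; DMSO baseline.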", "values": [
      {"smiles": "CCCCCCCCCCCCCCCCCC(=O)O", "AC50": "7.85 µM (active)"},
      {"smiles": "Nc1nc(N)c2nc(CNc3ccc(C(=O)N[C@@H](CCC(=O)O)C(=O)O)cc3)cnc2n1", "outcome": "inactive"},
      {"smiles": "CCCCC(CC)COC(=O)CC(C(=O)OCC(CC)CCCC)S(=O)(=O)O", "note": "(stereo not drawn)", "AC50": "25 µM (active)"},
      {"smiles": "CC1=C(/C=C/C(C)=C/C=C/C(C)=C/CO)C(C)(C)CCC1", "AC50": "21.8 µM (active)"},
      {"smiles": "COc1cc(-c2nc(NC(=O)c3cc4cc(C)cc(C)c4n3CC(=O)O)sc2CCC2CCCCC2)c(OC)cc1Cl", "AC50": "5.61 µM (active)"},
      {"smiles": "CCc1c(C(=O)NN2CCCCC2)nn(-c2ccc(Cl)cc2Cl)c1-c1ccc(Br)cc1", "outcome": "inactive"}
    ]}
  ]
}
